In all, about 3,200 compounds went through this assay and about 300 (9.4%) showed activity. The full list was thinned out, with actives kept by preference.
Tested on: A673/TR/shEF
Assay: cell viability (LOESS-normalised, relative to median of negative controls) (log2 ratio); higher = more viable cells (less compound effect), active = hit call of the paper (over 3 MAD below the median)
Conditions: treatment time: 72 h
Method in brief: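 A673/TR/shEF Ewing sarcoma cells were plated at 1,500 per well in 384-well plates and cultured with or without doxycycline, added 24 h before compounds, to induce EWS-FLI1 shRNA knockdown. Library compounds at two or more concentrations, alongside DMSO controls, were applied for three days. Cell viability was measured by CellTiter-Glo luminescence on an Envision reader. Readings were LOESS-corrected per plate, divided by the median of negative controls and log2-transformed, and hits were wells lying at least three median absolute deviations from the median of all screened wells.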

[1] = 0.103 µM, library screen: screen3, EWS-FLI1 expression: high (no doxycycline)
[2] = 0.103 µM, library screen: screen3, EWS-FLI1 expression: low (doxycycline-induced shRNA knockdown)
[3] = 0.308 µM, library screen: screen3, EWS-FLI1 expression: high (no doxycycline)
[4] = 0.308 µM, library screen: screen3, EWS-FLI1 expression: low (doxycycline-induced shRNA knockdown)
[5] = 0.926 µM, library screen: screen3, EWS-FLI1 expression: high (no doxycycline)
[6] = 0.926 µM, library screen: screen3, EWS-FLI1 expression: low (doxycycline-induced shRNA knockdown)
[7] = 2.8 µM, library screen: screen3, EWS-FLI1 expression: high (no doxycycline)
[8] = 2.8 µM, library screen: screen3, EWS-FLI1 expression: low (doxycycline-induced shRNA knockdown)
[9] = 8.3 µM, library screen: screen3, EWS-FLI1 expression: high (no doxycycline)
[10] = 8.3 µM, library screen: screen3, EWS-FLI1 expression: low (doxycycline-induced shRNA knockdown)
[11] = 25 µM, library screen: screen3, EWS-FLI1 expression: high (no doxycycline)
[12] = 25 µM, library screen: screen3, EWS-FLI1 expression: low (doxycycline-induced shRNA knockdown)
[13] = 0.25 µM, library screen: screen1, EWS-FLI1 expression: high (no doxycycline)
[14] = 0.25 µM, library screen: screen1, EWS-FLI1 expression: low (doxycycline-induced shRNA knockdown)
[15] = 2.5 µM, library screen: screen1, EWS-FLI1 expression: high (no doxycycline)
[16] = 2.5 µM, library screen: screen1, EWS-FLI1 expression: low (doxycycline-induced shRNA knockdown)
[17] = 0.25 µM, library screen: screen2, EWS-FLI1 expression: high (no doxycycline)
[18] = 0.25 µM, library screen: screen2, EWS-FLI1 expression: low (doxycycline-induced shRNA knockdown)
[19] = 2.5 µM, library screen: screen2, EWS-FLI1 expression: high (no doxycycline)
[20] = 2.5 µM, library screen: screen2, EWS-FLI1 expression: low (doxycycline-induced shRNA knockdown)

Measured: cell viability (log2)

COC(=O)Nc1ccc(-c2nc(N3CCOCC3)c3cnn(C4CCN(Cc5cccnc5)CC4)c3n2)cc1
inactive: [1] -0.0181 | [2] 0.0282 | [3] -0.00456 | [4] -0.0439 | [5] -0.169 | [6] -0.0706
active: [7] -0.33 | [8] -0.297 | [9] -0.973 | [10] -0.691 | [11] -1.84 | [12] -1.76

COc1cc(OC)c(OC)cc1CN1CCN(Cc2cccnc2)CC1
inactive: [13] 0.0812 | [14] 0.0446 | [15] 0.193 | [16] 0.00403

COC(=O)Nc1ccc(-c2nc(N3CCOCC3)c3cnn(C4CCN(C(=O)OC)CC4)c3n2)cc1
active: [7] -0.281 | [8] -0.237 | [9] -0.419 | [10] -0.244 | [11] -0.744 | [12] -0.369
inactive: [1] -0.0923 | [2] 0.0164 | [3] -0.0767 | [4] -0.0949 | [5] -0.134 | [6] -0.0918

COc1cc(/C=C/C(=O)/C=C(O)/C=C/c2ccc(O)c(OC)c2)ccc1O
inactive: [13] 0.0822 | [14] 0.0311 | [15] 0.0603 | [16] -0.0173

COC(=O)c1c(C)c2c(c(C)c1OC(C)=O)OC(=O)c1c(C)c(Cl)c(OC(C)=O)c(Cl)c1O2
inactive: [13] 0.0638 | [14] 0.0229 | [15] 0.0457 | [16] -0.0376

C/C1=C2N=C(/C=C3N=C(/C(C)=C4\[N-]C(C(CC(N)=O)C4(C)CCC(=O)NCC(C)OP(=O)([O-])OC4C(CO)OC(n5cnc6cc(C)c(C)cc65)C4O)C4(C)N=C1C(CCC(N)=O)C4(C)CC(N)=O)C(CCC(N)=O)C\3(C)C)C(CCC(N)=O)C/2(C)CC(N)=O.[Co+3] (stereo unspecified)
inactive: [13] -0.0019 | [14] 0.0391 | [15] 0.0729 | [16] 0.0491

COc1cc(CN2CCN(Cc3cccc(Cl)c3)CC2)c([N+](=O)[O-])cc1OC
inactive: [13] 0.103 | [14] 0.0472 | [15] 0.18 | [16] 0.111

CCc1c(C)c(C#N)c2nc3ccccc3n2c1N1CCN(C)CC1
inactive: [13] 0.145 | [14] 0.157 | [15] 0.118 | [16] 0.0375

COc1cc(/C=C(\C#N)C(=O)c2ccc(O)c(O)c2)cc(I)c1O
inactive: [17] 0.152 | [18] 0.068 | [19] 0.173 | [20] -0.0106

N#C/C(=C\c1c[nH]c2ccccc12)C(=O)c1ccc(O)c(O)c1
inactive: [17] 0.155 | [18] 0.0215 | [19] 0.202 | [20] 0.127

N#C/C(=C\c1ccc(O)c(O)c1)C(=O)NCCCNC(=O)/C(C#N)=C/c1ccc(O)c(O)c1
inactive: [17] 0.153 | [18] 0.132 | [19] 0.199 | [20] 0.0575

N#C/C(=C\c1ccc(O)c(O)c1)C(=O)c1ccc(O)c(O)c1
active: [17] -0.567 | [18] -0.546 | [19] -2.72 | [20] -2.83

N#C/C(=C\c1ccc(O)c(O)c1)C(N)=O
0.319: [13]
active: [15] -0.381 | 25 µM, library screen: screen1, EWS-FLI1 expression: high (no doxycycline) -0.224
inactive: 0.025 µM, library screen: screen1, EWS-FLI1 expression: high (no doxycycline) 0.246 | 0.025 µM, library screen: screen1, EWS-FLI1 expression: low (doxycycline-induced shRNA knockdown) 0.0278 | [14] 0.0878 | [16] 0.0598 | 25 µM, library screen: screen1, EWS-FLI1 expression: low (doxycycline-induced shRNA knockdown) 0.125

c1coc(CN2CCN(Cc3ccc4ccccc4c3)CC2)c1
inactive: [13] 0.0477 | [14] 0.0071 | [15] 0.142 | [16] 0.0832

COc1ccc2c(c1)CCC1C2CCC2(C)C1C[C@@H](O)[C@@H]2O (stereo partly specified)
inactive: [13] 0.105 | [14] 0.0162 | [15] 0.204 | [16] -0.0118

OC[C@H]1O[C@@H](n2cnc3c(NCCc4ccccc4)ncnc32)C(O)[C@H]1O (stereo partly specified)
inactive: [17] 0.15 | [18] 0.163 | [19] 0.0914 | [20] 0.0608

O=C(O)CCC(=O)OCC(NC(=O)C(Cl)Cl)C(O)c1ccc([N+](=O)[O-])cc1 (stereo unspecified)
inactive: 0.025 µM, library screen: screen2, EWS-FLI1 expression: high (no doxycycline) 0.127 | 0.025 µM, library screen: screen2, EWS-FLI1 expression: low (doxycycline-induced shRNA knockdown) 0.0706 | [13] -0.0271 | [14] 0.0474 | [17] 0.193 | [18] -0.0115 | [15] 0.0762 | [16] 0.177 | [19] 0.153 | [20] 0.083 | 25 µM, library screen: screen2, EWS-FLI1 expression: high (no doxycycline) 0.0706 | 25 µM, library screen: screen2, EWS-FLI1 expression: low (doxycycline-induced shRNA knockdown) 0.0478

— the supplement of paper PMC6089552
